Experiment [1] is described as follows: qHTS profiling of the MIPE4 collection as inhibitors of Plasmodium falciparum (DD2) proliferation (AID 743345; call rule not given here). The settings on record: P. falciparum Dd2 in erythrocytes, SYBR Green DNA, 72 h; at 28.5 µM (top of the series) unless noted. Summed up:
(§1)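 Parasite DNA was quantified by SYBR Green I fluorescence (ex 485, em 535 nm) after overnight lysis in saponin/Triton buffer at room temperature. Cultures at 0.3% parasitemia and 2.5% hematocrit were first exposed to compound for 72 h at 37 C; signals were normalised to artemisinin (0.29 uM) and vehicle wells.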

Experiment [2] in a line: qHTS profiling of the MIPE4 collection as inhibitors of Plasmodium falciparum (DD2) proliferation (Rep 2) (AID 743346; call rule not given here). The settings on record: P. falciparum Dd2 in erythrocytes, SYBR Green DNA, 72 h; at 28.5 µM (top of the series) unless noted. The procedure, abridged:
as §1
Background: In qHTS, concentration-response curves come from the screen itself.

The nature of experiment [3]: qHTS profiling of the MIPE4 collection as inhibitors of Plasmodium falciparum (HB3) proliferation (AID 743347; call rule not given here;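 note: plate controls were DMSO vehicle wells for no effect and artemisinin wells for full effect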). The settings on record: P. falciparum HB3 in erythrocytes, SYBR Green DNA, 72 h; at 28.5 µM (top of the series) unless noted. Summed up: as §1
A short description of experiment [4]: High-throughput drug toxicity screening in the BPDCN cell line Gen2.2 (AID 1224824; call rule not given here;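 note: cells exposed to compounds for 48 h before reading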). The settings on record: Gen2.2 BPDCN cells; at 45.8 µM (top of the series) unless noted. Summed up:
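Seed 500 exponentially growing Gen2.2 cells/well; add compounds by pin tool; incubate 48 h, 37 °C, 5% CO2; add CellTiter-Glo, 15 min RT; read luminescence. % activity vs DMSO (100%) and bortezomib (0%).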

A short description of experiment [5]: High-throughput drug toxicity screening in the BPDCN cell line Cal-1 (AID 1224825; call rule not given here). The settings on record: Cal-1 BPDCN cell viability, qHTS; at 45.8 µM (top of the series) unless noted. The procedure, abridged: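 CellTiter-Glo luminescence after 48 h compound exposure; percent activity scaled with DMSO as 100% and bortezomib (9.2 uM final) as 0%. Cal-1 cells seeded at 500/well in RPMI, 10% FBS, no phenol red.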

Experiment [6] in a line: qHTS assay for measurement of the activity of small molecule inhibitors on Zika virus induced Caspase-3 activity in human iPSC derived neural progenitor cells (hNPCs) (AID 1224857). Note: nearly all actives have a fitted effect of over 65% in size. Note: potency is the fitted concentration of half-maximal effect. Summed up: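 Pretreat hNPCs with compound 1 h; infect ZIKV 2 FFU/cell; 6 h 37 C, 5% CO2; Caspase-Glo 3/7, 30 min RT; luminescence; normalize to no-virus and virus-only wells.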
Experiment [7] is described as follows: qHTS assay for measurement of the activity of small molecule inhibitors on Zika virus induced Caspase-3 activity in human astrocytoma cells (AID 1224859). Note: potency is the fitted concentration of half-maximal effect. The procedure, abridged: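 Human SNB-19 astrocytoma cells in RPMI 1640 with 10% FBS receive compound one hour ahead of Zika virus at 2 FFU/cell. After 6 h infection, caspase-3/7 activity is detected by Caspase-Glo luminescence.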

A short description of experiment [8]: qHTS Screen of the MIPE 4.0 Collection Against Ewings Sarcoma (RDES) (AID 1259252). Note: nearly all actives have a fitted effect of over 35% in size. Note: potency is the fitted concentration of half-maximal effect. The procedure, abridged:
(§2)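 Dose series incubated 48 h with cells in RPMI plus 5% FBS, glutamine and penicillin/streptomycin; cell viability then quantified via CellTiter-Glo.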

Experiment [9] in a line: qHTS Screen of the MIPE 4.0 Collection Against Ewings Sarcoma (TC71) (AID 1259253). Note: nearly all actives have a fitted effect of over 40% in size. Note: potency is the fitted concentration of half-maximal effect. Summed up:
as §2

Experiment [10] can be described thus: qHTS Screen of the MIPE 4.0 Collection Against Ewings Sarcoma (EW8) (AID 1259255).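 For viability: 100% = DMSO-treated cells and 0% = medium-only wells without cells.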 Note: nearly all actives have a fitted effect of over 35% in size. Note: potency is the fitted concentration of half-maximal effect. Summed up:
as §2

Experiment [11] can be described thus: qHTS Screen of the MIPE 4.0 Collection Against Ewings Sarcoma (TC32) (AID 1259256). Note: nearly all actives have a fitted effect of over 45% in size. Note: potency is the fitted concentration of half-maximal effect. Summed up: as §2
A short description of experiment [12]: P-glycoprotein substrates identified in KB-3-1 adenocarcinoma cell line, qHTS therapeutic library screen (AID 1346986). Note: nearly all actives have a fitted effect of over 60% in size. The procedure, abridged: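 Viability by CellTiter-Glo after 72 h compound exposure at 37 degree C, 5% CO2. Cytotoxic call: curve class -1.1 to -2.4, maximum response >50%, AC50 < 10 uM, compared across KB-3-1 and P-gp-overexpressing KB-8-5-11.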

The nature of experiment [13]: qHTS assay to identify small molecule inhibitors of chordoma cells - UCH-1 (AID 1259355). Note: % is set by controls: 0 for no effect and ±100 for the full control effect; nearly all actives have a fitted effect of over 55% in size. Summed up:
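Screening used approved and investigational drugs in 15-point titration against 800 seeded cells per well. A fixed combination of auranofin with camptothecin, doxorubicin, rubitecan and topotecan followed compound addition, and growth was scored by CellTiter-Glo after 48hr.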

A short description of experiment [14]: qHTS assay to identify small molecule inhibitors of chordoma cells - UCH-2 (AID 1259356). Note: % is set by controls: 0 for no effect and ±100 for the full control effect.
Experiment [15] in a line: Identifying Small Molecule Inhibitors of Pancreatic Cancer Stem Cells (SN12C, Adherent) (AID 1259358).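 Note: cell survival measured after 48 h of compound exposure.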 Summed up:
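Endpoint: ATP-based luminescence, 48 h drug exposure. Bortezomib at 9.2 uM final as full-kill control; DMSO vehicle as negative control; activity normalized between vehicle and cell-free wells.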

A short description of experiment [16]: Identifying Small Molecule Inhibitors of Pancreatic Cancer Stem Cells (SN12C, Spheroid) (AID 1259360).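 Note: 100% = DMSO-treated cells and 0% = wells without cells.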 The settings on record: Potency: SN12C spheroid viability. The procedure, abridged:
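Spheroids grown 14 days in stem cell media on hydrogel-coated nonadherent plates; 2D lines seeded directly. Compounds added after 4 h attachment, 48 h at 37C, 5% CO2; CellTiter-Glo luminescence normalized to DMSO (no inhibition) and no-cell wells (full inhibition).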

Structures are written as SMILES. Records with an inconclusive call do not appear. Activity calls are given as the source filed them. Unless noted, calls come from the whole dose curve; as a rule, active = well fitted curve in the direction sought with a large enough effect; inconclusive = small, poorly fitted or top-dose-only effect, or another doubt; inactive = no such curve, though single readings can be large; an effect the other way counts as inactive or inconclusive.

Take `CC1=C(C(=O)O)N2C(=O)[C@@H](NC(=O)[C@H](N)C3=CCC=CC3)[C@H]2SC1`: in experiment [1], the parasite growth remaining, % of DMSO control (lower = more inhibition) worked out at 87.3%. The parasite growth, % of control (lower = inhibition) in experiment [2] turned out to be 74.3%. The molecule further had a growth, % of control in [3] of 51.2%. Besides, in experiment [4], the cell viability, % of control (lower = more cytotoxic) turned out to be 145%. The viability (% of control) in [5] was found to be 99.4%. Further, the Potency result in experiment [6], in experiment [7], in [8], in [9], in experiment [10] and in experiment [11] was “inactive” throughout. For the same molecule, the Potency entry in [12] is “inactive”.

For the molecule `CN(c1nccc(=O)[nH]1)C1CCN(c2nc3ccccc3n2Cc2ccc(F)cc2)CC1`, the parasite growth remaining, % of DMSO control (lower = more inhibition) in experiment [1] was 81.9%. The parasite growth, % of control (lower = inhibition) in experiment [2] was 23.1%. In addition, in experiment [3], the growth, % of control stood at 17.5%. Further, in experiment [4], the cell viability, % of control (lower = more cytotoxic) stood at 107%. In [5], the viability (% of control) worked out at 108%. The Potency entry in experiment [6], in experiment [7], in experiment [13], in experiment [14] and in [12] was “inactive” each time. Also, the Potency in [8] is 13.2 µM (active); in experiment [9] it was 18.7 µM (active).

For `CC(C)(S)[C@@H](N)C(=O)O`, the parasite growth remaining, % of DMSO control (lower = more inhibition) in [1] was found to be 127%. The parasite growth, % of control (lower = inhibition) in [2] is 76.1%. Also, in experiment [3], the growth, % of control stood at 95.7%. Besides, the cell viability, % of control (lower = more cytotoxic) in experiment [4] amounted to 117%. The viability (% of control) in experiment [5] was 106%. Also, the Potency result in [6], in experiment [7], in experiment [8], in [9], in experiment [10] and in experiment [11] was “inactive” in each case. Also, the Potency result in [13] and in experiment [14] was “inactive” each time.

`Nc1cccc2c1CN(C1CCC(=O)NC1=O)C2=O` (configuration not stated): the parasite growth remaining, % of DMSO control (lower = more inhibition) in [1] is 107% [at 57.5 µM]. Also, in experiment [2], the parasite growth, % of control (lower = inhibition) turned out to be 127% [at 57.5 µM]. The molecule also came in with a growth, % of control in [3] of 108% [at 57.5 µM]. The cell viability, % of control (lower = more cytotoxic) in [4] turned out to be 178% [at 92.2 µM]. In addition, in [5], the viability (% of control) was determined as 101% [at 92.2 µM]. Also, the Potency entry in experiment [6], in experiment [7], in experiment [8], in experiment [10], in experiment [11] and in [13] was “inactive” each time. Also, the Potency result in experiment [14], in experiment [15] and in [16] was “inactive” throughout.

As for `CCCCc1ccc2nc(NC(=O)OC)[nH]c2c1`, the parasite growth remaining, % of DMSO control (lower = more inhibition) in experiment [1] amounted to 85.9%. The parasite growth, % of control (lower = inhibition) in experiment [2] came to 56.6%. The same molecule showed a growth, % of control in experiment [3] of 27.6%. Moreover, in experiment [4], the cell viability, % of control (lower = more cytotoxic) was 47.1%. In addition, the viability (% of control) in [5] is 13.4%. Further, the Potency entry in experiment [6], in [7], in experiment [11] and in experiment [14] was “inactive” in each case. Besides, the Potency in experiment [8] was 0.0105 µM (active); in experiment [9], 0.0187 µM (active); in experiment [10] it was 0.0093 µM (active).

In the case of `COc1c(O)cc2c(c1O)[C@@H]1O[C@H](CO)[C@@H](O)[C@H](O)[C@H]1OC2=O`, the parasite growth remaining, % of DMSO control (lower = more inhibition) in [1] worked out at 100%. In [2], the parasite growth, % of control (lower = inhibition) turned out to be 81.9%. In experiment [3], this molecule had a growth, % of control of 116%. The cell viability, % of control (lower = more cytotoxic) in experiment [4] came out at 123%. In addition, the viability (% of control) in experiment [5] was determined as 97.8%. In addition, the Potency result in experiment [6], in [7], in experiment [8], in [9], in [10] and in experiment [11] was “inactive” each time. Moreover, the Potency result in experiment [13] and in [14] was “inactive” throughout.

Take `O=c1oc2cc(O)ccc2s1`: the parasite growth remaining, % of DMSO control (lower = more inhibition) in experiment [1] stood at 123%. Further, the parasite growth, % of control (lower = inhibition) in [2] worked out at 54.9%. For the same molecule, in [3], the growth, % of control stood at 99.9%. Further, the cell viability, % of control (lower = more cytotoxic) in experiment [4] was 68.5%. Besides, the viability (% of control) in [5] worked out at 92.8%. The Potency in experiment [6] is 11.8 µM (active); in experiment [8], 16.6 µM (active); in [9], 18.7 µM (active); in [10] it was 13.2 µM (active); in [11], 20.9 µM (active). Also, the Potency entry in [7], in [13] and in [14] was “inactive” throughout.

For `O=C(c1ccccc1)c1ccc2n1CCC2C(=O)O` (configuration not stated), the parasite growth remaining, % of DMSO control (lower = more inhibition) in experiment [1] came out at 107%. For the same molecule, in experiment [2], the parasite growth, % of control (lower = inhibition) turned out to be 121%. In addition, the growth, % of control in experiment [3] amounted to 104%. Also, the cell viability, % of control (lower = more cytotoxic) in experiment [4] worked out at 14.8%. In experiment [5], the viability (% of control) was 15.1%. Also, the Potency in experiment [6] was 18.7 µM (active); in [7], 16.6 µM (active); in experiment [8], 3.32 µM (active); in experiment [9], 4.18 µM (active); in [10] it was 6.62 µM (active); in experiment [11], 3.72 µM (active). The Potency entry in experiment [13] and in experiment [14] was “inactive” in each case.

Source of the values: PubChem BioAssay (NCATS).
